In the OligoGym collection:
Also: reference of the scale not given here.

What follows are sequences tested against COX10 (assay: pooled miR-30 sensor sort-seq; sequence = guide strand). Details: shRNA.
TTTCTGGACAAAGATAGGCTGG was tested, and the sensor-assay potency score (higher = more potent) was -0.448. TTATCTACCTACAATCCCTTTA gave a sensor-assay potency score (higher = more potent) of -0.2. TTTGAGGAAGCTAAAGTGCTGA gave a sensor-assay potency score (higher = more potent) of 0.14. TTCGTTTATAATCTTGTTCTAA gave a sensor-assay potency score (higher = more potent) of 0.241.

These sequences were tested against COX19 in the same assay as above. Details: shRNA.
In the case of TAAATATTCTTTTGATTCCTTT, the sensor-assay potency score (higher = more potent) is reported as -0.553. TATTGTTATGAAGACACTTCAT gave a sensor-assay potency score (higher = more potent) of 0.108. Work on TTCCACTAGTCAAGTCTCCAAA yielded a sensor-assay potency score (higher = more potent) of -0.858. ATTATTGTTATGAAGACACTTC gave a sensor-assay potency score (higher = more potent) of 0.267. TTCTGCACAAAGCATTTTCAAA gave a sensor-assay potency score (higher = more potent) of -1.5. In the case of TTTTACATTCACCTAAGTGATC, the sensor-assay potency score (higher = more potent) is reported as -1.57. Work on TAGTCAAGTCTCCAAATCCCAG yielded a sensor-assay potency score (higher = more potent) of -1.71. Sequence TAAAGCTTTTACATTCACCTAA has a sensor-assay potency score (higher = more potent) of 0.0153. With ATCAATTTTCTCTCCATCCTGC the sensor-assay potency score (higher = more potent) was 0.0848. ATTGTTATGAAGACACTTCATG gave a sensor-assay potency score (higher = more potent) of -0.941. TTCACCTAAGTGATCCAGCGGG showed a sensor-assay potency score (higher = more potent) of -0.488. ATGAATTTCTCTTTAAAGCTTT showed a sensor-assay potency score (higher = more potent) of -0.368.

The sequences below were run against COX4I2 in the same assay as above. Details: shRNA.
TAGGGGGACATCTTCCCCCCAC was tested, and the sensor-assay potency score (higher = more potent) was -1.04. For TTCTTCTCATAGTCCCAGCGGG, the sensor-assay potency score (higher = more potent) was -0.678. In the case of TTCCTCAGCACCAAGCTCCAGG, the sensor-assay potency score (higher = more potent) is reported as -0.515. TTGAGTTCTGTGCAGAAGGGCT gave a sensor-assay potency score (higher = more potent) of -0.914. Work on TCTCATTGAACTGGAGCCGGTA yielded a sensor-assay potency score (higher = more potent) of -1.09. TCCACCTTTCCTCAGCACCAAG showed a sensor-assay potency score (higher = more potent) of -2.06. Sequence TTCATCTCCGCAAAGGTCTCAT has a sensor-assay potency score (higher = more potent) of -0.117. TCGTCCGTCAAGGTGATCGGCT was tested, and the sensor-assay potency score (higher = more potent) was -1.37. TTCATGTCCAGCATGCGCTGCA showed a sensor-assay potency score (higher = more potent) of 0.312. Sequence TGAAGAAGAAGACACAACCCAT has a sensor-assay potency score (higher = more potent) of -0.804. AAAGGTCTCATTGAACTGGAGC showed a sensor-assay potency score (higher = more potent) of -0.86. For TCAGCGTTGAGTTCTGTGCAGA, the sensor-assay potency score (higher = more potent) was -0.281.

What follows are sequences tested against COX6B2 in the same assay as above. Details: shRNA.
Sequence TGATCTGCTCGTTCCAGCTCTC has a sensor-assay potency score (higher = more potent) of -0.561. Work on TTCCAGCTCTCCACCCAGCTGA yielded a sensor-assay potency score (higher = more potent) of -0.84. TCCCGTTCTTGATCTGCTCGTT was tested, and the sensor-assay potency score (higher = more potent) was -0.329. With TACGGATCTGGTTCTGGCTGGG the sensor-assay potency score (higher = more potent) was -0.241. TTACGGATCTGGTTCTGGCTGG was tested, and the sensor-assay potency score (higher = more potent) was 0.238. TAGTCCAGGAAGTTCTGGTAGC showed a sensor-assay potency score (higher = more potent) of -0.67. Sequence TGGTAGTCCAGGAAGTTCTGGT has a sensor-assay potency score (higher = more potent) of -0.611. Work on TAGTACTCGCAGGGCTGCGTGC yielded a sensor-assay potency score (higher = more potent) of -1.22. With TTGATCTGCTCGTTCCAGCTCT the sensor-assay potency score (higher = more potent) was -0.259. In the case of TACACGCGGAAATAGTACTCGC, the sensor-assay potency score (higher = more potent) is reported as -0.697. Sequence TCGTTCCAGCTCTCCACCCAGC has a sensor-assay potency score (higher = more potent) of -1.49. TTCTTGATCTGCTCGTTCCAGC gave a sensor-assay potency score (higher = more potent) of -0.0146.
